Drawing on PubChem BioAssay (NCI), this text covers growth for 30 molecules.

The panel holds about 83,000 compounds, 20% with a hit somewhere; the sample as a whole holds those more often.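 Single-concentration screen, 48 h exposure, 96-well plates. Endpoint: percent growth. Below 10 = active.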 Unmarked numbers belong to inactive results. Activity calls are given as the source filed them.

This experiment relates to HCT-15 colon. The experiment is described as follows: NCI-60 one-dose screen, 48 h (100 = growth as untreated, 0 = no growth, -100 = all killed). The note with it: 10 µM unless noted.
With `CCOC(=O)c1c(C)nc2c(c1N)CC(=O)N2Cc1cc(OC)c(OC)c(OC)c1`, the growth was 28.5%.
Next, `Cc1c(Cl)cccc1C(=O)Nc1nc2c(s1)CN(C(=O)Nc1cccc(C(F)(F)F)c1)CC2`: 11.8%; `COc1cc2nc(Nc3cccc(F)c3)nc(Nc3cc(C)[nH]n3)c2cc1OC`: -78.6% [20 µM] (active).
The same measure for `CCC(CC)(N(CC(=O)O)CC(=O)O)C(CC)(CC)N(CC(=O)O)CC(=O)O`: 131%; for `O=C(O)c1cn(C2CC2)c2cc(N3CCN(C(=O)N/N=C/c4ccccc4)CC3)c(F)cc2c1=O`: 98.4%; for `COc1ncc2cc1NS(=O)(=O)c1cccc(c1)C(=O)NCC1=CC=C(S1)c1ncnc3c1SC2=C3C`: -18.2% (active).
As for `CCOC(=O)c1c(-c2ccc(Cl)cc2)c(C#N)c2c(C#N)c(N)nn2c1N`, the growth was 47.2%.
With `O=C(/C=C/c1cccc(Cl)c1)c1cccc(OCCCCOc2cccc(C(=O)/C=C/c3cccc(Cl)c3)c2)c1`, the growth is 83.6%.
Take `NC(CSC(c1ccccc1)(c1ccccc1)c1ccc2c(c1)OCO2)C(=O)O` (stereo not given): the growth is 25.4%.
For the molecule `O=C1NC(=O)c2c1c1c3ccccc3[nH]c1c1oc3ccc(F)cc3c21`, the growth was 55.1%.
The same measure for `O=c1ccc2nc(C(F)(F)F)nn(-c3ccccc3)c-2c1`: -79.7% (active).
Next, `CCNc1nc(-c2ccc(F)cc2)c(C#N)c(=O)n1C`: 56.8%; `Clc1nccc2c(-c3csc(-c4c[nH]c5ccccc45)n3)c[nH]c12`: -39.6% (active).
The same measure for `C=C(C)[C@@H]1CC[C@]2(CO)CC[C@]3(C)[C@H](CC[C@@H]4[C@@]5(C)CCC(NCCc6ccc(O)cc6)C(C)(C)[C@@H]5CC[C@]43C)[C@@H]12` (stereo not given in full): -92.8% (active); for `CCCCCCCCCCCCCCCCOC(=O)c1c(C)[nH]c(/C=C2\N=C(c3ccc[nH]3)C=C2OC)c1C`: 56.3%; for `COc1ccc(-c2ccc(-c3ccc(C(=N)N)cn3)s2)cc1`: 19.9%.
Take `COc1cc(-c2nc(SCCC(C)C)nc(N3CCOCC3)c2C#N)cc(OC)c1OC`: the growth was 68.3%.
The same measure for `Cc1cc2oc(=O)cc(CP(=O)(O)O)c2cc1O`: 96%; for `O=C1/C=C/[C@@H](O)[C@@H]2C[C@@H](O)C[C@H]2/C=C/CCC[C@H](CCOCc2ccccc2)O1`: 8.84% (active); for `O[C@@H](c1cc(C(F)(F)F)nc2c(C(F)(F)F)cccc12)[C@H]1CCCCN1`: 77.5%.
Next, `O=C1CCCc2nc3sc4c(=O)n(-c5ccccc5Cl)nnc4c3cc21`: 84.3%; `O=C(CCC(=O)c1nc2ncccc2[nH]1)NN1C(=O)CSC1c1ccc(Cl)cc1` (stereo not given): 102%.
The same measure for `Cc1[nH]c(C(=O)Nc2cccc(OC3CCNCC3)c2)c(Cl)c1Cl`: 51%; for `CCOC(=O)C(=Cc1cccc(C#N)c1)C(=O)OCC`: 39%.
On to `C=CCn1c(SCC(=O)Nc2ccc(C(=O)/C=C/c3ccc(OC)cc3)cc2)nnc1-c1ccccc1`, for which the growth was 83.4%.
Consider `COc1ccc(/C=C/C(=O)c2cc3c(N)c(C(=O)Nc4ccccc4C)sc3nc2C)cc1`, for which the growth is 15.2%.
For `O=C1NC(=O)c2c1c1c3ccccc3[nH]c1c1oc3cc(Br)ccc3c21`, the growth was 70.4%.
The same measure for `CS(=O)(=O)Cc1cnc(C2OCCO2)s1`: 109%.
On to `COc1ccc(C2=Nc3c(N)ncnc3NC(c3cccc(Nc4ccnc5cc(C(F)(F)F)ccc45)c3)C2)cc1` (stereo not given), for which the growth is 32.4%.
Next, `NS(=O)(=O)c1ccc(N/C=C/C(=O)c2cc3ccccc3oc2=O)cc1`: 93.5%.
